# According to PubChem BioAssay (EPA / NIEHS):
# Several values for one entry are separate records, joined by “and”; a condition that tells them apart may be missing. Equal values may be shown once. Activity calls are given as the source filed them. The calls were made as follows: active = hit-call score of the fitted dose curve at least 0.9, where 1 is the maximum; inactive = score below 0.9.
# Test: ATG_NFI_CIS: Attagene CIS-FACTORIAL HepG2 Assay for human Nuclear Factor I (NFI) (AID 2282989)
# Settings: HepG2 cis-regulatory reporter, NFI response element transcription; actives raise or lower the signal
# Method: ATG_CIS is a cell-based, multiplexed-readout assay that uses HepG2, a human liver cell line, with measurements taken at 24 hours after chemical dosing in a 24-well plate.ATG_NFI_CIS is one of 52 assay component(s) measured or calculated from the ATG_CIS assay. It is designed to make measurements of mRNA induction, a form of inducible reporter, as detected with fluorescence intensity signals by Reverse transcription polymerase chain reaction (RT-PCR) and Capillary electrophoresis technology.Data from the assay component ATG_NFI_CIS was analyzed into 1 assay endpoint. This assay endpoint, ATG_NFI_CIS, was analyzed with bidirectional fitting relative to DMSO as the negative control and baseline of activity. Using a type of inducible reporter, measures of mRNA for gain or loss-of-signal activity can be used to understand the reporter gene at the transcription factor-level as they relate to the gene NFIA. Furthermore, this assay endpoint can be referred to as a primary readout, because this assay has produced multiple assay endpoints where this one serves a reporter gene function. To generalize the intended target to other relatable targets, this assay endpoint is annotated to the dna binding intended target family, where the subfamily is nuclear factor I.
# Human liver HepG2 cells are transiently transfected with multiple reporter transcription units (MRTUs) in 6-well plates using FuGene 6 reagent (Roche; 3 ml FuGene/1 mg DNA). The MRTU constructs are regulated by a cis-regulating element (promoter). […] A major difference between the CIS and TRANS system is that in CIS activities of endogenous TFs are measured, whereas the TRANS assay evaluates changes in activities of exogenous, chimeric NR-Gal4 proteins. […] At the end of 24 hour incubation, total RNA was isolated using TriZol reagent (Invitrogen). The isolated RNA is then reverse-transcribed using oligo(dT) primer and Mo-MLV reverse transcriptase (Invitrogen) with DNAse I (Ambion) treatment for 30 min. The one-tenth of the produced cDNA was amplified by PCR using Taq DNA polymerase (Invitrogen) and two reporter sequence-specific primers. The PCR products were fluorescently labeled by primer extension with 6-arboxyfluorescein (6-FAM) 5'-labeled reporter sequence-specific primer (2 min at 95 C, 20 s at 68 C and 10 min at 72 C) and these products were digested with 5U of HpaI (New England Biolabs) for 2h at 37 C. The fragments were purified using Qiaquick PCR columns (Qiagen), analyzed on an ABI 3130xL genetic analyzer (Applied Biosystems) with peak positions identified by using a set of X-rhodamine (ROX)-labeled MapMarker1000 molecular weight standards (BioVentures). The raw capillary electrophoresis data was processed using Attagraph software (Attagene).
SMILES,outcome,AC50
C=C(C)C(=O)OCCC(F)(F)C(F)(F)C(F)(F)C(F)(F)C(F)(C(F)(F)F)C(F)(F)F,inactive,–
O=C(Cl)C(F)(F)C(F)(F)C(F)(F)C(F)(F)C(F)(F)C(F)(F)C(F)(F)C(F)(F)F,inactive,–
CCCCCCCOC(=O)c1ccccc1C(=O)OCCCCCCC,inactive,–
CCCCCCCCC(F)(F)C(F)(F)C(F)(F)C(F)(F)C(F)(F)C(F)(F)F,–,36 µM (active)
FC(F)(F)C(F)(F)C(F)(F)C(F)(F)C(F)(F)C(F)(F)CC1CO1 (stereo not given),inactive,–
CCN(Cc1cccc(S(=O)(=O)O)c1)c1ccc(C(=C2C=CC(=[N+](CC)Cc3cccc(S(=O)(=O)O)c3)C=C2)c2ccc(O)cc2S(=O)(=O)[O-])cc1,inactive,–
C=CC(=O)OCC(F)(F)C(F)(F)C(F)(F)C(F)(F)C(F)(F)C(F)(F)C(F)(F)F,inactive,–
CCCCCCC(C)OC(=O)CCCCC(=O)OC(C)CCCCCC (stereo not given),inactive,–
O=C(C=Cc1ccccc1)OCC=Cc1ccccc1,inactive,–
O=P(O)(O)OCCC(F)(F)C(F)(F)C(F)(F)C(F)(F)C(F)(F)C(F)(F)F,inactive,–
O[Si](c1ccccc1)(c1ccccc1)c1ccccc1,–,100 µM (active)
CC(C)=CCCC(C)CCOC(=O)C(C)C (stereo not given),inactive,–
OCCCC(F)(F)C(F)(F)C(F)(F)C(F)(F)C(F)(F)C(F)(F)C(F)(F)F,–,71.1 µM (active) and 267 µM (active)
O=C(O)C(F)(F)C(F)(F)C(F)(F)F,inactive,–
FC(F)(F)C(F)(F)C(F)(F)C(F)(F)C(F)(F)C(F)(F)C(F)(F)I,inactive,–
C=C(C)C(=O)OCC(F)(F)C(F)(F)C(F)(F)C(F)(F)C(F)(F)C(F)(F)C(F)(F)F,inactive,–
CC(C)(C)c1ccc(OC2CCCCC2O)cc1 (stereo not given),inactive,–
OC[C@@H](O)[C@@H](O)[C@H](O)[C@@H](O)CO,inactive,–
CCCCNc1ccccc1,inactive,–
FC(F)(F)C(F)(F)CNCC(F)(F)C(F)(F)F,inactive,–

SMILES,outcome,AC50
O=S(=O)(O)c1ccc2ccccc2c1,inactive,–
c1ccc(-c2ccccc2-c2ccccc2)cc1,–,100 µM (active)
NC(=O)C(F)(F)C(F)(F)C(F)(F)C(F)(F)F,inactive,–
O=C(CC(=O)C(F)(F)C(F)(F)F)C(F)(F)F,inactive,–
C(=C(c1ccccc1)c1ccccc1)c1ccccc1,inactive,–
O=S(=O)(OCC(F)F)C(F)(F)F,inactive,–
CCCCCCOC(=O)c1ccccc1,inactive,–
CCCCCCOC(=O)c1ccccc1O,inactive,–
CCO[Si](CCC(F)(F)C(F)(F)C(F)(F)C(F)(F)C(F)(F)C(F)(F)F)(OCC)OCC,inactive,–
Nc1cc(Cl)c(N)c(Cl)c1,inactive,–
CN(C)Cc1ccccc1O,inactive,–
[Co],inactive,–
C=CC(F)(F)C(F)(F)C(F)(F)C(F)(F)C(F)(F)C(F)(F)C(F)(F)C(F)(F)C=C,inactive,–
O=C(O)C(F)(F)C(F)(F)OC(F)(F)F,inactive,–
Nc1ccc(Oc2cccc(Oc3ccc(N)cc3)c2)cc1,–,166 µM (active)
CCCCCC=O,inactive,–
Cc1ccc(S(=O)(=O)NCl)cc1,inactive,–
O=C(O)C(F)(F)C(F)(F)C(F)(F)C(F)(F)C(F)(F)C(F)(F)C(F)(F)C(F)(F)C(F)(F)C(F)F,inactive,–
FC(F)(F)C(F)(F)C(F)(F)C(F)(F)C(F)(F)C(F)(F)C(F)(F)C(F)(F)F,inactive,–
CNC(=S)NC,inactive,–
